Compound activity deposited in PubChem by National Center for Advancing Translational Sciences (NCATS).
In the library only some 2.4% were active in any assay of this set; here they are far more common.
Pol eta inh-1: inhibitors of human DNA polymerase eta | Q9Y253 | recombinant Pol eta, fluorescent DNA replication assay | Potency, µM (highest dose often 114 µM), without a hit: top-dose activity change, negative = inhibition, usual class: inhibitors | 390,000 tested, 1.2% active | AID 588591; note: potency is the fitted concentration of half-maximal effect; % is set by controls: 0 for no effect and ±100 for the full control effect
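Pol eta (10 nM) was preincubated with compounds for 15 min at room temperature, after which fluorescent replication substrate (50 nM final) was added to start the reaction. Fluorescence was read kinetically at 0 and 10 min.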
Pol beta inh-1: DNA polymerase beta (human) inhibition; Potency, µM (titrated, usually from 114 µM), for the others: top-dose activity change, negative = inhibition, most hits filed as inhibitors; AID 485314; 340,000 tested, 1.3% active; Pol beta primer extension/strand displacement, fluorescence kinetic; note: potency is the fitted concentration of half-maximal effect; % is set by controls: 0 for no effect and ±100 for the full control effect
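Values derive from four-parameter Hill fits of normalized kinetic data: reads at 0 and 10 min following addition of 50 nM substrate to 10 nM Pol beta preincubated 15 min with compound.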
Pol iota inh: inhibitors of human DNA polymerase iota. Pol iota fluorescent replication assay, 10 min. AID 588590. Q9UNA4. 390,000 tested, 1% active. Potency, µM (highest dose often 115 µM), without a hit: at the top dose activity, negative = inhibition, hits mostly inhibitors; note: potency is the fitted concentration of half-maximal effect
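Pol iota at 10 nM preincubated 15 min with compounds at room temperature; reaction started with fluorescent substrate, 50 nM final. Fluorescence read kinetically at 0 and 10 min; buffer-only wells as negative control.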
Pol kappa inh-1: blocks human DNA polymerase kappa activity | purified Pol kappa, fluorescent DNA synthesis assay, 10 min | AID 588579 | Potency, µM (top dose mostly 107 µM), inactives show at the highest dose activity, negative = inhibition, actives largely listed as inhibitors | 400,000 tested, 0.53% active; note: potency is the fitted concentration of half-maximal effect; % is set by controls: 0 for no effect and ±100 for the full control effect
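Pol kappa 10 nM + cpd, 15 min RT; start w/ substrate 50 nM final; fluorescence kinetic read, 0 and 10 min. Neg ctrl: buffer, no enzyme.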
GCN5L2 inh-1: inhibitors of human GCN5L2 histone acetyltransferase; Q92830; GCN5L2 HAT assay, ThioGlo1 CoA-SH fluorescence; Potency, µM (series often up to 58.9 µM), inactives show top-dose activity change, negative = inhibition, hits mostly inhibitors; 390,000 tested, 0.21% active; note: potency is the fitted concentration of half-maximal effect; % is set by controls: 0 for no effect and ±100 for the full control effect
Target sequence (Q92830 whole entry, looked up): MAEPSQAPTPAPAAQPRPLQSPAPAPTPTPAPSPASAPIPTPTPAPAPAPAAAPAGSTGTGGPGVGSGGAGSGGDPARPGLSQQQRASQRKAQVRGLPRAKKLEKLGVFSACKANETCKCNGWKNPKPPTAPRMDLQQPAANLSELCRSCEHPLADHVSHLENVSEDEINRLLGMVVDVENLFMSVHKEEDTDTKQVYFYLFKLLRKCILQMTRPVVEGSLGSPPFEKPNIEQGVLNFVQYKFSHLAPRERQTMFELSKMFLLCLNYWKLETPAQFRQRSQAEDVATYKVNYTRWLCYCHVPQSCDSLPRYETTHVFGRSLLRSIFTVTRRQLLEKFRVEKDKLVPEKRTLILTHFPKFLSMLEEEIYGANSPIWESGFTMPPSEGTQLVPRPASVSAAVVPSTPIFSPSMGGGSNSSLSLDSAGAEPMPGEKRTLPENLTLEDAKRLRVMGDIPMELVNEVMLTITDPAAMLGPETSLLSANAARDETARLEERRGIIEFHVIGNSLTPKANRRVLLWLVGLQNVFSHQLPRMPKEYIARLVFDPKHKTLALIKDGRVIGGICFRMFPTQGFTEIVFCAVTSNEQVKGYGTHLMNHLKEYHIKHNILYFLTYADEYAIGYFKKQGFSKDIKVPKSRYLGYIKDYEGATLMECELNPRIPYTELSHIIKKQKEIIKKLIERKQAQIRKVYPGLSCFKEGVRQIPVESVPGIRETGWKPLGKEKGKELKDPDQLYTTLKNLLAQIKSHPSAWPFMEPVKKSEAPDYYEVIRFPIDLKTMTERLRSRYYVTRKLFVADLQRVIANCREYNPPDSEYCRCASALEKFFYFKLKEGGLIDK
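Titration-based screen in which CoA formation is detected via maleimide probe ThioGlo1 (50uM) turning fluorescent on thiol reaction; substrates H3(1-25) 75uM and acetyl-CoA 70uM, GCN5L2 20nM, 20 min incubation at room temperature.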
GLS inh: blocks human kidney-isoform glutaminase activity; AID 624170; Potency, µM (highest dose often 45.5 µM), inactives show at the highest dose activity change, negative = inhibition, usual class: inhibitors; GLS enzymatic activity, qHTS titration; 410,000 tested, 0.21% active; O94925; note: potency is the fitted concentration of half-maximal effect; % is set by controls: 0 for no effect and ±100 for the full control effect
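Coupled fluorescence readout: glutamate oxidase/HRP/Amplex Red detect glutamate formed by hKGA from L-glutamine (1 mM solution added). Buffer 45 mM KH2PO4 pH 8.2, 0.02% Tween-20; reads at t0 and 30 min RT.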
Pol beta inh-2: Human Pol beta inhibitor hit validation; Potency, µM, usual class: inhibitors; Pol beta primer extension/strand displacement, fluorescence kinetic; shares compounds with Pol beta inh-1; 250 tested, 87% active; calls by dose curve; note: potency is the fitted concentration of half-maximal effect
Klenow counter: counter-screen for DNA polymerase beta inhibitors: Klenow fragment inhibition; shares compounds with Pol beta inh-1; Klenow exo- polymerase counter-screen, fluorescent DNA substrate; activity change, negative = inhibition, % at 57.1 µM; 250 tested, under 10 active; AID 540300
HIV RT counter: counter-screen for DNA polymerase beta inhibitors: HIV-1 RT inhibition; shares compounds with Pol beta inh-1; HIV-1 RT polymerase activity, counter-screen; activity % (negative = inhibition, positive = activation), % at 57.1 µM; 250 tested, under 10 active; AID 540301
POLB valid: DNA polymerase beta inhibition, radiolabeled validation; shares compounds with Pol beta inh-1; radiolabeled primer extension gel assay, phosphorimager; inhibition, % at 10 µM; 110 tested, 91% active; AID 540325;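 active = inhibition at 10 µM of 30% or more; inconclusive = no clear call, values can overlap the other calls; inactive = inhibition at 10 µM under 30%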
GCN5L2 inh-2: human KAT2A HAT inhibition, hit confirmation | shares compounds with GCN5L2 inh-1 | Potency, µM, actives largely listed as inhibitors | GCN5L2 HAT, ThioGlo1 CoA fluorescence, 20 min | 140 tested, 70% active
PGK validate: blocks T. brucei phosphoglycerate kinase. shares compounds with Pol kappa inh-1. 500 tested, 79% active. Potency, µM (doses to about 57.5 µM), for the others: at the top dose activity change, negative = inhibition, hits mostly inhibitors. TbPGK coupled GAPDH assay, Kinase-Glo luminescence. AID 686980; note: potency is the fitted concentration of half-maximal effect; % is set by controls: 0 for no effect and ±100 for the full control effect; nearly all actives have a fitted effect of over 65% in size
POLI cherry-pick: Confirm cherry-picked inhibitors of human polymerase iota; Potency, µM, usual class: inhibitors; AID 720496; shares compounds with Pol kappa inh-1; Pol iota primer extension, TAMRA/BHQ fluorescence; 1,500 tested, 77% active; note: potency is the fitted concentration of half-maximal effect
GALK inh confirm: galactokinase (human) inhibition, confirmation; shares compounds with Pol eta inh-1; purified GALK, Kinase-Glo ATP depletion luminescence; Potency, µM (top dose mostly 115 µM), for the others: top-dose activity, negative = inhibition, usual class: inhibitors; 150 tested, 70% active; AID 2015
Redox cycling: redox cycling activity in phenol red-HRP assay | 150 tested, 40% active | shares compounds with Pol eta inh-1 | Potency, µM (top dose mostly 115 µM), without a hit: at the top dose activity change, negative = H2O2 signal, most hits filed as inhibitors | AID 2035 | Phenol red-HRP H2O2 redox cycling, absorbance 600 nm
HEK293 viability: counter-screen for GALK inhibitors: HEK293 cell cytotoxicity; HEK-293 viability, ATP luminescence (CellTiter-Glo), 24/48 h; AID 2547; shares compounds with Pol eta inh-1; Potency, µM (highest dose often 46.1 µM), for inactives: at the highest dose activity change, negative = cytotoxicity, hits mostly inhibitors; 170 tested, 10% active; note: potency is the fitted concentration of half-maximal effect; % is set by controls: 0 for no effect and ±100 for the full control effect
Pol kappa inh-2: Pol kappa (human) inhibition, cherry-pick confirmation; shares compounds with Pol eta inh-1; purified Pol-kappa, fluorescent strand-displacement substrate; Potency, µM, usual class: inhibitors; 920 tested, 76% active; AID 720501; note: potency is the fitted concentration of half-maximal effect
Pol eta inh-2: Pol eta (human) inhibition, cherry-pick confirmation; shares compounds with Pol eta inh-1; Pol eta primer extension, TAMRA/BHQ fluorescence, 10 min; Potency, µM, hits mostly inhibitors; 2,600 tested, 64% active; AID 720502; note: potency is the fitted concentration of half-maximal effect
Active calls of the source: *; ? = inconclusive; . = no result given; [ ] = remark or other dose. Unless noted, calls come from the whole dose curve; as a rule, active = well fitted curve in the direction sought with a large enough effect; inconclusive = small, poorly fitted or top-dose-only effect, or another doubt; inactive = no such curve, though single readings can be large; an effect the other way counts as inactive or inconclusive.

SMILES | Pol eta inh-1 | Pol beta inh-1 | Pol iota inh | Pol kappa inh-1 | GCN5L2 inh-1 | GLS inh | Pol beta inh-2 | Klenow counter | HIV RT counter | POLI cherry-pick | Pol eta inh-2 | others
CCS(=O)(=O)N1CC(=O)N(c2ccccc2C)C(C)(C(=O)NC2CCCCC2)C1 (stereo not given) | 6.5% | -16.8% | 11.2% | -14.7% | -6.9% | -12.1% | . | . | . | . | .
Cc1ccc(CNC(=O)CCCc2nnc3n(CC(C)C)c(=O)c4sccc4n23)cc1 | -1.1% | 2.4% | 3.4% | 1.6% | -8.9% | -11.4% | . | . | . | . | .
Cc1ccc(CNC(=O)c2ccc(-n3cccc3)cc2)cc1 | 12.6µM* | 6.31µM* | 14.1µM* | 22.4µM* | ? | ? | 8.91* | -26.5 | 20.9 | 18.9* | 30.1* | Pol kappa inh-2=18.9*
O=C(O)c1cc(-c2ccc(-c3ccc(F)cc3)o2)nc2ccccc12 | -12.8% | 34.2% | 17.7% | -0.7% | ? | 11.1% | . | . | . | . | . | GCN5L2 inh-2=20.4*
COc1ccc2[nH]cc(C(=O)CNc3nccs3)c2c1 | . | . | -9.9% | 1.0% | . | . | . | . | . | . | .
CN(CCC#N)C(=O)COC(=O)c1c2c(nc3ccccc13)/C(=C/c1ccco1)CC2 | 6.31µM* | 8.91µM* | 3.16µM* | 20µM* | ? | 6.31µM* | 22.4* | -26.9 | 6.0 | 29.9* | 53.6*
Cc1nc2cc(-c3ccsc3-n3c(C)ccc3C)[nH]n2c(=O)c1Cl | 25.1µM* | 10µM* | ? | ? | ? | 3.7% | 28.2* | -4.2 | -5.8 | . | 30.1* | POLB valid=73.7*;Pol kappa inh-2=29.9*
O=C1/C(=C\c2ccc(O)c(O)c2)C(c2ccccc2)=NN1c1ccccc1 | 8.91µM* | 8.91µM* | 22.4µM* | 70.8µM* | 0.7% | 0.0% | 7.08* | -12.2 | -17.8 | . | 42.6* | GALK inh confirm=?;Redox cycling=?;HEK293 viability=-11.6%;Pol kappa inh-2=18.9*
CCn1c(SCC(=O)c2ccc(O)c(O)c2)nnc1-c1ccccc1OC | 1.41µM* | 10µM* | 10µM* | 20µM* | -2.8% | -2.7% | 8.91* | -9.5 | ? | ? | 30.1* | PGK validate=7.3µM*;Pol kappa inh-2=16.8*
COc1ccc2cc(-c3cc(C(=O)O)c4ccccc4n3)ccc2c1 | 0.7% | 0.0% | 19.8% | -4.9% | ? | 18.0% | . | . | . | . | . | GCN5L2 inh-2=?
Cc1ccc(N2C(=O)C3C4C=CC(CC4)C3C2=O)cc1[N+](=O)[O-] (stereo not given) | -21.6% | -0.3% | 18.4% | 4.3% | ? | -9.6% | . | . | . | . | . | GCN5L2 inh-2=16.2*
O=C(Oc1ccc2c(c1)OCO2)c1cc2c(s1)CCC2 | 3.98µM* | 10µM* | 5.01µM* | 20µM* | ? | -24.1% | 15.8* | -31.0 | 30.0 | 18.9* | 67.5* | PGK validate=?
CCCCC[C@H](O)/C=C/[C@@H]1[C@@H](C/C=C\CCCC(=O)O)[C@H](O)C[C@H]1O | . | . | . | 6.1%[19.4 µM] | -6.0% | . | . | . | . | . | .
CC(C)CCN1C(=O)c2ccc(C(=O)Nc3ccc(Br)cc3C(=O)O)cc2C1=O | 31.6µM* | -2.5% | ? | -34.5% | 35.5µM* | 1.1% | . | . | . | . | . | GCN5L2 inh-2=20.4*
CSc1nc(N(C)CCO)c2sc3nc(-c4ccco4)c4c(c3c2n1)CCC4 | 8.91µM* | 7.08µM* | 1µM* | ? | ? | 12.6µM* | ? | -30.6 | 9.4 | . | . | PGK validate=-18.6%
O=C(NCc1ccco1)c1c2c(nc3ccccc13)CCC2 | 3.16µM* | 11.2µM* | 8.91µM* | 31.6µM* | -9.7% | -12.9% | 25.1* | -5.9 | 9.7 | ? | 84.9* | POLB valid=99.3*
CCOc1cc(/C=C2\C(=O)N(c3nc(-c4ccc(Br)cc4)cs3)N=C2c2ccccc2)ccc1O | 10µM* | 10µM* | ? | 79.4µM* | ? | 8.4% | . | . | . | . | . | GCN5L2 inh-2=5.13*
